CatB mixtures: cathepsin B inhibitors from pooled compounds, primary screen, biochemical, compound mixtures, AMC fluorescence | P07858 | Purified cathepsin B, AMC dipeptide fluorescence | inhibition, %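 (ten-compound pools at 5 µM per compound and 50 µM total)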 | actives 0.06% (n = 62,000); in the data active means inhibition above about 22%, passing the limit was not always enough;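 further: 0% = enzyme without compound and 100% = no enzyme blank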
WNV protease inh: inhibitors of WNV NS2B-NS3 protease, primary screen, biochemical, fluorogenic substrate; Genome polyprotein (West Nile virus), P06935; fluorogenic substrate Ex360/Em465; hits give low values; z-score (test concentration not listed); actives 0.18% (n = 65,000); AID 577, 2007; in the data active means z-score below about -3
Target sequence (P06935 1371-1501 limits assumed): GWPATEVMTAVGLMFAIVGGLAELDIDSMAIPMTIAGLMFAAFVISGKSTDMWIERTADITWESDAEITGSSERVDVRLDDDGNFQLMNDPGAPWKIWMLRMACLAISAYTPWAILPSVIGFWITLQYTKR
Target sequence (P06935 1502-1679 limits assumed): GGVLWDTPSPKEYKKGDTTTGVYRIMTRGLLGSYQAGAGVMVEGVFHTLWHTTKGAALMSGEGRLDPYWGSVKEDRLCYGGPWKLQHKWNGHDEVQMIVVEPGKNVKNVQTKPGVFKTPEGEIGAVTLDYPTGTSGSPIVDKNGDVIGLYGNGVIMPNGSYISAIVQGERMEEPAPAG
mHtt clearance: clearance of mutant huntingtin inclusions, primary screen, imaging, HeLa Exon1htt(103Q)mCFP, confocal imaging; aggregate imaging; zero = plate's median compound well; inhibition, % at 1.5 µM; actives 0.42% (n = 47,000);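 active means inhibition of aggregate fluorescence above about 70%, also judged a hit by eye on the cell image, limit read from the data, passing the limit was not always enough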;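 further: cells exposed to compound for three days before fixation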
CatB inh: human cathepsin B inhibitors, primary screen, biochemical, fluorogenic substrate. P07858. purified cathepsin B, fluorescence. inhibition, %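 (tested at 10 µM)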. actives 0.1% (n = 63,000). AID 453, 2006; in the data active means inhibition above about 21%;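 further: 0% = enzyme with no compound and 100% = no enzyme blank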
CatS inh: inhibitors of human cathepsin S, biochemical, compound mixtures; inhibition, %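 (tested at 5 µM per compound within 10-compound mixtures)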; recombinant cathepsin S, AMC dipeptide fluorescence, pooled mixtures; AID 501, 2006; P25774; actives 0.06% (n = 62,000); in the data active means inhibition above about 32%, passing the limit was not always enough;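 further: 0% = enzyme without compound and 100% = blank without enzyme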
Target sequence (P25774 115-331 limits assumed): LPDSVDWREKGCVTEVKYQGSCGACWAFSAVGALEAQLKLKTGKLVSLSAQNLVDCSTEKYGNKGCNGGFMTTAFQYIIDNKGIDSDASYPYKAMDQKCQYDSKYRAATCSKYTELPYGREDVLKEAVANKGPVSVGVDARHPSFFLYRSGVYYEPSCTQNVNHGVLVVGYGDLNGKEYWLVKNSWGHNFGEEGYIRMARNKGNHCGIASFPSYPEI
CatL inh: inhibitors of human cathepsin L, biochemical | Procathepsin L (Homo sapiens), P07711 | purified cathepsin L, fluorogenic substrate, fluorescence | inhibition, %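 (tested at 10 µM)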 | actives 0.17% (n = 58,000) | AID 460, 2006; in the data active means inhibition above about 45%;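 further: 0% = enzyme with no compound and 100% = no enzyme blank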
* = called active by the depositor; nt = not tested or not shown. Shown are actives, neighbours in structure and some others; about 0.61% of the full set was active somewhere.

SMILES | CatB mixtures | WNV protease inh | mHtt clearance | CatB inh | CatS inh | CatL inh
C1CCN(c2nc(N3CCCCC3)nc(N3CCNCC3)n2)CC1 | 5 | -0.49 | 36 | -3 | 0 | -9
Cc1ccc(-n2c(SCC(=O)Nc3ccc4c(c3)OCCO4)nnc2-c2ccco2)cc1 | 1 | 0.63 | 72* | 1 | 6 | 31
CCOC(=O)CNC(=O)C(Cc1ccccc1)NS(=O)(=O)c1ccc2c(c1)CCC(=O)N2 (stereo unspecified) | 4 | -0.62 | nt | 1 | 7 | 25
CCNC(=O)[C@@H]1CCCN1C(=O)[C@H](CCCN=C(N)N)NC(=O)[C@H](CC(C)C)NC(=O)[C@@H](CC(C)C)NC(=O)[C@H](Cc1ccc(O)cc1)NC(=O)[C@H](CO)NC(=O)[C@H](Cc1c[nH]c2ccccc12)NC(=O)[C@H](Cc1cnc[nH]1)NC(=O)[C@@H]1CCC(=O)N1 | nt | 1.9 | nt | nt | nt | nt
CCN(CC)Cc1c(O)ccc2occ(C(=O)c3ccc(OC)cc3)c12 | nt | nt | 53 | nt | nt | nt
CCOC(=O)c1ccccc1NC(=O)CSc1nc2ccccc2n1CC(=O)N1CCCC1 | 5 | -0.53 | nt | 0 | 8 | 19
CC(=O)c1cccc(NC(=O)c2nccnc2C(=O)O)c1 | 4 | -0.41 | -46 | -3 | 0 | 3
CCC(=O)Nc1ccc(C(=O)n2nc(C)cc2C)cc1 | 1 | 2.4 | nt | 6 | 1 | -4
COC(=O)c1ccccc1NC(=O)Cn1c(-c2nonc2N)nc2ccccc21 | 82* | 1.5 | -163 | 70* | nt | 66*
CN(C)c1nc2sc3c(c2c(=O)n1C)CC(C)(C)OC3 | nt | -0.53 | nt | 1 | nt | -5
CC1CCN(S(=O)(=O)c2cccc(C(=O)O)c2)CC1 | nt | nt | -146 | nt | nt | nt
Cc1cc(C)cc(NC(=O)c2nccnc2C(=O)O)c1 | nt | nt | 2 | nt | nt | nt
CC(C)NC(=O)C1CCN(C(=O)c2cc3sccc3n2Cc2ccc(F)cc2)CC1 | 3 | -0.19 | nt | 0 | -3 | -4
O=C(CSc1nnc(-c2ccccc2)n1Cc1ccco1)Nc1ccc(S(=O)(=O)N2CCCC2)cc1 | nt | nt | 84* | nt | nt | nt
COc1cc(SC)ccc1C(=O)Nc1ccc(S(=O)(=O)N2CCCC2)cc1 | -3 | -0.99 | nt | 2 | -2 | nt
C=CCN=C(C)C1=C(O)CCC1=O | 6 | -0.36 | 77* | 2 | 2 | 6
Cc1ccc(CN(C(=O)Cn2nnc3ccccc32)C(C(=O)NCc2ccco2)c2cccs2)cc1 (stereo unspecified) | 23* | 0.56 | -98 | 4 | 12 | 6
O=C(NCc1ccco1)C(c1ccco1)N(Cc1cccs1)C(=O)Cn1nnc2ccccc21 (stereo unspecified) | nt | nt | 83* | nt | nt | nt
CCn1c(=S)[nH]c2nc3c(cc2c1=O)CCCC3 | nt | nt | 71* | nt | nt | nt
CCCn1c(SCC(=O)Nc2ccc3c(c2)OCCO3)nnc1-c1ccco1 | 3 | -3.9* | nt | 5 | 0 | -5
Cn1c(C(=O)NCCN2CCc3ccccc3C2)cc2c(=O)n(C)c3ccccc3c21 | 2 | 1.4 | nt | 3 | 74* | 13
Cn1c(C(=O)NCCN2CCN(c3ccccc3F)CC2)cc2c(=O)n(C)c3ccccc3c21 | 8 | -0.31 | nt | -3 | 39 | 30
CCCCOC(=O)/C(=C\c1ccc([N+](=O)[O-])o1)NC(=O)c1ccccc1 | nt | nt | -123 | nt | nt | nt
CCOC(=O)Cc1csc(NS(=O)(=O)c2ccc3c4c(cccc24)C(=O)N3CC)n1 | -1 | -0.34 | nt | 5 | 55* | 2
CCOC(=O)N1CCN(c2c(N3CCc4ccccc43)c(=O)c2=O)CC1 | 1 | -2.8 | nt | 10 | 3 | 17
SMILES | CatB mixtures | WNV protease inh | mHtt clearance | CatB inh | CatS inh | CatL inh
CC(=O)Nc1ccc(-c2nnc(SCc3c(C)cc(C)cc3C)n2C)cc1 | nt | nt | 16 | nt | nt | nt
CSc1ncc(Cl)c(C(=O)C(C#N)c2nc3c(C)cc(C)cc3c(=O)[nH]2)n1 (stereo unspecified) | 3 | -0.86 | nt | 1 | 8 | 3
O=C(CCN1C(=O)c2ccccc2C1=O)OCN1C(=O)c2ccccc2C1=O | -1 | -0.28 | -4 | -3 | 5 | -5
Cc1cc(O)ccc1Nc1nc2ccccc2nc1Nc1ccc(O)cc1C | 2 | -1.2 | nt | 1 | 7 | nt
Cc1ccc(/C=N/c2sc3c(c2C#N)CCC3)s1 | 0 | 0.02 | 18 | 5 | -7 | 105*
Cc1nc(OCc2ccccc2)c2sc3nc4c(cc3c2n1)COC(C)(C)C4 | nt | nt | -27 | nt | nt | nt
Nn1c(SCC(=O)N2CCN(S(=O)(=O)c3ccc(Cl)cc3)CC2)nnc1-c1cccs1 | nt | nt | -20 | nt | nt | nt
Cc1nnc(SCc2nnc(-c3ccc(Cl)cc3)o2)n1-c1ccccc1 | 3 | -0.07 | nt | 4 | 4 | 26
O=C(COC(=O)CCCN1C(=O)c2ccccc2C1=O)Nc1ncc(Cl)cc1Cl | 6 | -0.0082 | 72* | 8 | 12 | 0
CCCCC(=O)C1=C(N2CCCC2)CC(C)(C)CC1=O | nt | nt | 72* | nt | nt | nt
CCOC(=O)C(C(=O)OCC)N(C#N)c1nc(SC)nc(N(C)C)n1 | nt | 2 | 16 | 27* | nt | 78*
Cc1sc2nc3n(c(=O)c2c1C)NC(=O)CC3 | 4 | 0.42 | nt | 4 | 1 | 7
COc1ccc(N2CCN(CCCNS(=O)(=O)c3c(C)noc3/C=C/N(C)C)CC2)cc1 | -1 | 0.52 | 2 | 1 | 14 | 75*
Nc1nonc1-c1nc2ccccc2n1CC(=O)N1CCCCC1 | 86* | 0.43 | nt | 81* | 40 | 66*
COc1ccc(CN(C(=O)c2cnccn2)C(C(=O)NC(C)(C)C)c2cc(OC)c(OC)c(OC)c2)cc1 (stereo unspecified) | nt | nt | 70* | nt | nt | nt
O=C(CNC(=O)c1ccco1)OCN1C(=O)c2ccccc2C1=O | 25* | 0.12 | -26 | 21* | -10 | 1
Cc1ccc(Oc2nccc(-c3ccc(Cl)cc3)n2)cc1 | nt | nt | -14 | nt | nt | nt
CC(=O)NC1C(=O)N(C)c2ccc(Br)cc21 (stereo unspecified) | nt | nt | -1 | nt | nt | nt
COC(=O)/C(=C(/F)SCC(C)=O)C(F)(F)F | nt | nt | -8 | nt | nt | nt
CC(C)(C)C(=O)NC1CCN(C(=O)N2CCCC2)CC1 | 6 | -0.11 | 99* | -2 | -1 | -3
CCOC(=O)N1CCN(c2c(N3CCN(c4ccccn4)CC3)c(=O)c2=O)CC1 | 4 | -0.09 | nt | 3 | 4 | 86*
CNc1nc2sc3c(c2c(=O)n1C)CC(C)(C)SC3 | -1 | -7* | nt | 3 | 9 | -20
CCSc1nnc(NC(=O)NCC(F)(F)F)s1 | nt | -7.8* | nt | 5 | nt | -16
O=C(c1cc2ccccc2oc1=O)N1CCN(c2ccc(N3CCOCC3)nn2)CC1 | 3 | -4* | 35 | 1 | -2 | 10
Cc1cc(C)n(C(=O)c2ccc(NC(=O)CC(C)C)cc2)n1 | 2 | 2.5 | 90* | -2 | 0 | -4
COc1ccc(N2CCC(CNC(=O)Nc3ccc(C)c(C)c3)C2)cc1 (stereo unspecified) | 1 | -0.91 | nt | 41* | 4 | -4
CC(c1nnc(SCC(=O)NC(=O)NCc2ccco2)n1-c1ccc(Cl)cc1)N(C)C (stereo unspecified) | -5 | 0.16 | nt | 5 | 2 | 61*
CC(=O)N1CN(Cc2ccccn2)Cc2c1sc1c2CCCC1 | 0 | 2.1 | 83* | 2 | -7 | 4

Screening results (PubChem BioAssay)
